ELG1 DNA repair – ELG1-dependent DNA repair inhibition; HEK293T ELG1-luciferase reporter, luminescence, 16 h; DNA damage induced by 5-fluorouridine; Potency, µM (doses to about 46.1 µM), inactives show at the highest dose activity change, negative = inhibition, most hits filed as inhibitors; 2.3% of 330,000 active; AID 504467; note: potency is the fitted concentration of half-maximal effect; nearly all actives have a fitted effect of over 55% in size
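Cells (2,000 per well) received 5-fluorouridine plus test compound or DMSO and were incubated 16 hr at 37 °C, 5% CO2. Luciferase activity was read by luminescence 30 min after ONE-Glo addition; signal suppression marked inhibition of damage-induced ELG1 function.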
HT1080NT lethal – kills 2HG-producing HT-1080-NT fibrosarcoma cells; 1.6% of 360,000 active; AID 686970; Potency, µM (series often up to 46.1 µM), inactives show top-dose activity, negative = less viability, actives largely listed as cytotoxic; HT-1080-NT fibrosarcoma viability, CellTiter-Glo ATP luminescence, 48 h;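 note: NT is the 2HG producing partner of a matched IDH1 knockdown line; potency is the fitted concentration of half-maximal effect; 0% = DMSO-treated cells and -100% = media-only wells without cells; nearly all actives have a fitted effect of over 55% in size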
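Viability by CellTiter-Glo luminescence after 48 h compound exposure at 37C of HT-1080-NT cells (750/well, RPMI, 5% FBS). % activity scaled between DMSO wells and medium-only wells, then curve-fitted and categorized by curve class.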
DT40 TDP1 no CPT – qHTS for Inhibitors of human tyrosyl-DNA phosphodiesterase 1 (TDP1): qHTS in cells in absence of CPT | DT40 Tdp1-/- hTDP1 cells, no CPT, ATP luminescence, 48 h | Potency, µM (doses to about 46.2 µM), inactives show at the top dose activity change, negative = growth inhibition, usual class: inhibitors | AID 686978, 2013 | 15% of 420,000 active; note: potency is the fitted concentration of half-maximal effect; nearly all actives have a fitted effect of over 55% in size
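A cellular qHTS used chicken DT40 cells lacking endogenous Tdp1 but carrying stably transfected human TDP1. Compounds were applied without camptothecin, and cell growth kinetics were judged by ATP-dependent luminescence after ≥48 hr.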
IL1B secr inh – blocks inflammasome-driven IL-1 beta release; THP-1 LPS/ATP IL-1B secretion, AlphaLISA, 16 h; active compounds read low; activity change, % at 57.5 µM; 4.7% of 360,000 active; in the data active = activity change below about -50%; inconclusive = mostly about -30% to -49%
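Secreted IL-1B measured by AlphaLISA bead assay after 16 h compound exposure of THP-1 cells; compounds (final up to 57.5 uM) added 1 h before LPS (250 ng/mL) and ATP (1.25 mM) stimulation; lower signal means less secretion.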
HT1080 IDH1KD tx – kills HT-1080 cells with IDH1 knockdown. HT-1080 IDH1 knockdown viability, ATP luminescence, 48 h. Potency, µM (series often up to 46.1 µM), for the others: at the top dose activity, negative = toxicity, actives largely listed as cytotoxic. 2% of 360,000 active. AID 686971;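 note: potency is the fitted concentration of half-maximal effect; 0% = DMSO wells and -100% = cell-free medium wells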
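Knockdown cells (IDH1KD HT-1080) received compounds 2 h after plating at 750 cells/well and were kept 48 h at 37 °C in 5% FBS RPMI. A CellTiter-Glo luminescence read gave % activity for curve fitting.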
DT40 TDP1 CPT – growth inhibition of DT40 Tdp1-/-;hTDP1 cells with camptothecin (screen for TDP1 inhibitors); Potency, µM (titrated, usually from 46.2 µM), for inactives: top-dose activity change, negative = growth inhibition, actives largely listed as inhibitors; AID 686979; chicken DT40 Tdp1-/-;hTDP1 cells + 20 nM CPT, ATP luminescence, 48 h; 12% of 420,000 active; note: potency is the fitted concentration of half-maximal effect; nearly all actives have a fitted effect of over 55% in size
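Chicken DT40 Tdp1-/- cells stably complemented with human TDP1 were seeded at 400 cells/well in medium containing 20 nM camptothecin, exposed to pin-transferred compounds, and grown at 37 °C for at least 48 hr. Viability was read as ATP luminescence.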
* hit, by the source's call; u = inconclusive; x = not tested or not shown. Hits are enriched below; roughly 19% of the tested compounds scored in any of these assays. Unless noted, calls come from the whole dose curve; as a rule, active = well fitted curve in the direction sought with a large enough effect; inconclusive = small, poorly fitted or top-dose-only effect, or another doubt; inactive = no such curve, though single readings can be large; an effect the other way counts as inactive or inconclusive. Unless noted, % is set by controls: 0 for no effect and ±100 for the full control effect.

SMILES | ELG1 DNA repair | HT1080NT lethal | DT40 TDP1 no CPT | IL1B secr inh | HT1080 IDH1KD tx | DT40 TDP1 CPT
Cc1nccn1CCC(=O)Nc1ccc(Cl)cc1 | 19.2% | -2.0% | -1.0% | -22.6 | -15.8% | 5.9%
CC(=O)N1CCN(CC(=O)c2ccc(Br)cc2)CC1 | 0.2% | -9.7% | -20.7% | 26.9 | -4.0% | -21.2%
O=C(NCCC(=O)N(CCc1ccccc1)Cc1ccccc1)c1ccc(Br)cc1 | -19.2% | -1.3% | 25.9µM* | -9.9 | -12.1% | u
CCO[C@H]1OC(C(=O)Nc2ccccc2)=C[C@@H](c2ccc(C(F)(F)F)cc2)[C@@H]1CCCO | 3.1% | u | 14.6µM* | -55.2* | u | 14.6µM*
CCn1c(SCC(=O)N/N=C(\C)c2ccncc2)nnc1-c1ccc(C)cc1 | u | 9.6% | u | 1.3 | 9.4% | -21.5%
CC(NC(=O)Cn1ncc2c3ccccc3n(Cc3ccc(F)cc3)c2c1=O)c1ccccc1 (centres undefined) | x | x | 10.3µM* | x | x | u
Cc1cc2cc(CN(C(=O)C3CC3)C3CCCC3)c3nnnn3c2cc1C | -0.6% | -6.2% | 20.6µM* | -18.8 | -2.6% | u
COC(=O)c1ccc(/C=C/c2ccc3cccc(OC(C)=O)c3n2)cc1 | u | -25.7% | 20.6µM* | 13.0 | u | 18.4µM*
CCN(CC)CCn1c(=S)[nH]c2cc(C(=O)NCCc3ccc(OC)c(OC)c3)ccc2c1=O | x | 3.5% | -1.5% | u | 3.1% | -10.0%
CSc1ccc(NS(=O)(=O)c2ccc(-n3cnnn3)cc2)cc1 | 10.6% | -2.5% | 20.6µM* | -6.1 | -1.8% | u
Clc1ccc(N2CCN(c3cnc4ccccc4n3)CC2)cc1 | u | 5.4% | u | -9.1 | 1.4% | 23.1µM*
Cc1cc(C)cc(NC(=O)c2ccc(CSc3nnnn3C)cc2)c1 | 26.6% | -5.0% | -6.2% | -52.8* | -10.3% | -5.7%
CCCCCc1c(-c2ccc(Br)cc2)ncn1CCc1ccccc1OC | x | 16.4µM* | 4.61µM* | -82.5* | 20.6µM* | 6.51µM*
COc1cccc(N2C(=O)N(CC(=O)NCc3cccc(OC)c3OC)c3ccccc3S2(=O)=O)c1 | x | x | -16.8% | x | x | -14.3%
O=C(c1ccc2c(c1)N(Cc1cccc(Cl)c1)C(=O)c1ccccc1S2(=O)=O)N1CCc2ccccc21 | x | x | 1.64µM* | x | x | 2.06µM*
Cc1ccc(C(C(=O)NC2CCCCC2)N(C(=O)Cc2c[nH]c3ccccc23)c2ccccc2)o1 (centres undefined) | 4.1% | u | u | u | -24.8% | u
Cc1ccc2[nH]c(C)cc(=S)c2c1 | -8.9% | u | 16.4µM* | -69.2* | 23.1µM* | 13µM*
C=CCNC(=O)COc1ccc(Oc2ccccc2)cc1 | 12.6% | -25.7% | 25.9µM* | -27.7 | -4.2% | 14.6µM*
Cc1ccc(S(=O)(=O)C2C(=O)N(C)C3(C)CC2c2ccccc2O3)cc1 (centres undefined) | -0.7% | u | 16.4µM* | 0.0 | 14.2% | -23.8%
CCC1=Nc2cc(C(=O)NCCc3ccccc3)ccc2Sc2ccc(Cl)cc21 | x | x | 6.51µM* | x | x | 8.2µM*
COc1ccc(NC(=O)Cn2c(=O)n(Cc3ccccc3Cl)c(=O)c3cc(OC)c(OC)cc32)cc1OC | x | x | -25.4% | x | x | 3.26µM*
O=C(C(=Cc1ccccc1)c1ccccc1)c1ccccc1 | x | -15.9% | u | u | -13.7% | u
